# Measured values taken from the supplement of paper PMC10849652.
# About 8,800 targets were measured; listed, in parts, are those with a hit and a random draw of the rest. About 0.5% of all pairs of compound and target were hits. Values without a mark were called inactive.
# What was measured:
# Assay in all cases: log2 fold change, soluble protein after heating vs DMSO (PISA); higher = thermal stabilisation; K562 lysate, 10 uM; active = over 0.2 and 3.5 SD of the protein, either way, in both replicates (recomputed)
# lapatinib = compound: CS(=O)(=O)CCNCc1ccc(-c2ccc3ncnc(Nc4ccc(OCc5cccc(F)c5)c(Cl)c4)c3c2)o1 [lapatinib]
# In short: (§1)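 Log-two fold change in thermal stability relative to solvent controls is reported from duplicates. For each sample, crude K562 extract from dounce-homogenised pellets in PBS pH 7.4 with 1 mM MgCl2, at 1 mg/mL protein, was treated with 10 μM compound for 30 min. Aliquots heated for 3 min across 48°C-58°C were pooled, brought to 0.5% NP-40 at 4°C and cleared at 21,000xg for 90 min. The supernatant was quantified by TMTpro 16plex LC-MS/MS with channel sums equalised.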
# pictilisib = compound: CS(=O)(=O)N1CCN(Cc2cc3nc(-c4cccc5[nH]ncc45)nc(N4CCOCC4)c3s2)CC1 [pictilisib]
# In short: as §1
# crizotinib = compound: C[C@@H](Oc1cc(-c2cnn(C3CCNCC3)c2)cnc1N)c1c(Cl)ccc(F)c1Cl [crizotinib]
# In short: as §1
# [1] = compound: C[C@H](C1=CC=C(C=C1)C(=O)NC2=C3C=CNC3=NC=C2)N
# In short: as §1
# duvelisib = compound: C[C@H](Nc1ncnc2nc[nH]c12)c1cc2cccc(Cl)c2c(=O)n1-c1ccccc1 [duvelisib]
# In short: as §1
# gandotinib = compound: Cc1cc(Nc2cc(CN3CCOCC3)c3nc(C)c(Cc4ccc(Cl)cc4F)n3n2)n[nH]1 [gandotinib]
# In short: as §1
# tozasertib = compound: Cc1cc(Nc2cc(N3CCN(C)CC3)nc(Sc3ccc(NC(=O)C4CC4)cc3)n2)n[nH]1 [tozasertib]
# In short: as §1
# doramapimod = compound: Cc1ccc(-n2nc(C(C)(C)C)cc2NC(=O)Nc2ccc(OCCN3CCOCC3)c3ccccc23)cc1 [doramapimod]
# In short: as §1
# bafetinib = compound: Cc1ccc(NC(=O)c2ccc(CN3CC[C@H](N(C)C)C3)c(C(F)(F)F)c2)cc1Nc1nccc(-c2cncnc2)n1 [bafetinib]
# In short: as §1
# [2] = compound: Cc1cccc(CC(=O)N2CCc3c2ccc(-c2cn(C)c4ncnc(N)c24)c3F)n1
# In short: as §1
# nilotinib = compound: Cc1cn(-c2cc(NC(=O)c3ccc(C)c(Nc4nccc(-c5cccnc5)n4)c3)cc(C(F)(F)F)c2)cn1 [nilotinib]
# In short: as §1
# [3] = compound: Cc1nc(Nc2n[nH]c3c2CN(C(=O)N[C@H](CN(C)C)c2ccccc2)C3(C)C)c2sccc2n1
# In short: as §1
# dasatinib = compound: Cc1nc(Nc2ncc(C(=O)Nc3c(C)cccc3Cl)s2)cc(N2CCN(CCO)CC2)n1 [dasatinib]
# In short: as §1
# [4] = compound: Cc1ncc(-c2ccnc(Nc3ccc(S(C)(=O)=O)cc3)n2)n1C(C)C
# In short: as §1
# [5] = compound: Cn1cc(-c2ccc3c(c2)CCN3C(=O)Cc2cccc(C(F)(F)F)c2)c2c(N)ncnc21
# In short: as §1
# quisinostat = compound: Cn1cc(CNCC2CCN(c3ncc(C(=O)NO)cn3)CC2)c2ccccc21 [quisinostat]
# In short: as §1
# tipifarnib = compound: Cn1cncc1[C@@](N)(c1ccc(Cl)cc1)c1ccc2c(c1)c(-c1cccc(Cl)c1)cc(=O)n2C [tipifarnib]
# In short: as §1
# [6] = compound: NC(=O)Nc1cc(-c2cccc(F)c2)sc1C(=O)N[C@H]1CCCNC1
# In short: as §1
# [7] = compound: NC(=O)c1cnc(N[C@@H]2CCCC[C@@H]2N)nc1Nc1cccc(-n2nccn2)c1
# In short: as §1
# [8] = compound: NC1(c2ccc(-c3nc4ccn5c(=O)[nH]nc5c4cc3-c3ccccc3)cc2)CCC1
# In short: as §1
# Sequence of UniProt Q96S44 (Q96S44 whole entry, looked up): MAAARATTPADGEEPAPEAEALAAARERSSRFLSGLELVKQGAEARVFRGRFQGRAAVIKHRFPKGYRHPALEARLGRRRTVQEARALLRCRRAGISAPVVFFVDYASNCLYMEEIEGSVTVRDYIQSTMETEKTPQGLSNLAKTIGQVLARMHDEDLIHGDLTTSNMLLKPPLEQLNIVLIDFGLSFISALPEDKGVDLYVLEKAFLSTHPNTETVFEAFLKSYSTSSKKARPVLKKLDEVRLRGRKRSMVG
# Sequence of UniProt Q9H7E2 (Q9H7E2 whole entry, looked up): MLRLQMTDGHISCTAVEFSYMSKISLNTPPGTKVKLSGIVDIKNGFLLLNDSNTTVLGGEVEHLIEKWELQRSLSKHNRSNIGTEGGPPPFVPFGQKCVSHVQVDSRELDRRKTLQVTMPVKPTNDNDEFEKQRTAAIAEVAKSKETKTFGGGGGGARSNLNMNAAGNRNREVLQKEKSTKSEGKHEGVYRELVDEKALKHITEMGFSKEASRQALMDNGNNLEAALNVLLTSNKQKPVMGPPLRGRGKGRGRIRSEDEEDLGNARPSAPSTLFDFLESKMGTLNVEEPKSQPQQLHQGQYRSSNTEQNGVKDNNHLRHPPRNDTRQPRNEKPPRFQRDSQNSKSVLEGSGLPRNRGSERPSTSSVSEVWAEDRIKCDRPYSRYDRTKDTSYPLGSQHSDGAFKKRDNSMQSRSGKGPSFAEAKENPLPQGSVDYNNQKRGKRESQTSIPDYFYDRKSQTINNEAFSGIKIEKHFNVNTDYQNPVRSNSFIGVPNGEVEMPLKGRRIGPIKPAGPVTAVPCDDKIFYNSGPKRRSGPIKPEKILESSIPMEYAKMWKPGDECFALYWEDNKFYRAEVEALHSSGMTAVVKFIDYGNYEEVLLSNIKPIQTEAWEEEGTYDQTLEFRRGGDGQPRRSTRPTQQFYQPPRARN
# Sequence of UniProt Q6IPR3 (Q6IPR3 whole entry, looked up): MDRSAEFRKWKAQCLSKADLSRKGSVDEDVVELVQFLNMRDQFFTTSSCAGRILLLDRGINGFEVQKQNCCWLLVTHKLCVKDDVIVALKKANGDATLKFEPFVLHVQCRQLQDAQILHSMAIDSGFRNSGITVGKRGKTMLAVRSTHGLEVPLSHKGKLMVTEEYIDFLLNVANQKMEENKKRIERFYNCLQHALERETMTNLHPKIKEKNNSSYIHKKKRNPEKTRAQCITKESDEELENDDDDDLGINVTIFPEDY
# Sequence of UniProt Q9NZI7 (Q9NZI7 whole entry, looked up): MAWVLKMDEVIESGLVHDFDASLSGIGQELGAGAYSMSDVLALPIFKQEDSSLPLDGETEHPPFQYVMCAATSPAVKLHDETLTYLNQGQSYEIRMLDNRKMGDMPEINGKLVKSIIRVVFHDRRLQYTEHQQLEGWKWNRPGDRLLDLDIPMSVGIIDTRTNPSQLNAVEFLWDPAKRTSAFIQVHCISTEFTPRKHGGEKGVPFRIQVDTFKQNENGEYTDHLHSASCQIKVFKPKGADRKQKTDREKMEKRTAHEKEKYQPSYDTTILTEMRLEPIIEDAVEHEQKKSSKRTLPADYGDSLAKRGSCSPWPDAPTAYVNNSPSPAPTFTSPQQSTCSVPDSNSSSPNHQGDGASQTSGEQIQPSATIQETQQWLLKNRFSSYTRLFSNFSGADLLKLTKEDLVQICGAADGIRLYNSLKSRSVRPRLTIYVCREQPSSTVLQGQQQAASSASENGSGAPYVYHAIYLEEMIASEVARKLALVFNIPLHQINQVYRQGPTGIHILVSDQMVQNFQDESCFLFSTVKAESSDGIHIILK
# Sequence of UniProt Q12933 (Q12933 whole entry, looked up): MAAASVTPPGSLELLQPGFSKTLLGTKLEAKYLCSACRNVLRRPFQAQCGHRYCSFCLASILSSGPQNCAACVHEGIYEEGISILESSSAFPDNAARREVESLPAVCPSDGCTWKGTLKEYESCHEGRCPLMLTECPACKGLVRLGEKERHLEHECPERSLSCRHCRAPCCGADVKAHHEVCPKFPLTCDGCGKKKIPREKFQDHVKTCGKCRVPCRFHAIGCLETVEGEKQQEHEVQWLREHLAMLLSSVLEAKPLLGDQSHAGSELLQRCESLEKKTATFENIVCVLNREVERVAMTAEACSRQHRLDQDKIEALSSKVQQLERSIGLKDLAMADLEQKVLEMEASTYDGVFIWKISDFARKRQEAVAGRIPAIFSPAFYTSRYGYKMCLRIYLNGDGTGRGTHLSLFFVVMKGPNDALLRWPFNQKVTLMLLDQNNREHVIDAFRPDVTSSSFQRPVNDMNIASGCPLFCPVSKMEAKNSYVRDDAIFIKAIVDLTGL
# Sequence of UniProt Q96DX7 (Q96DX7 whole entry, looked up): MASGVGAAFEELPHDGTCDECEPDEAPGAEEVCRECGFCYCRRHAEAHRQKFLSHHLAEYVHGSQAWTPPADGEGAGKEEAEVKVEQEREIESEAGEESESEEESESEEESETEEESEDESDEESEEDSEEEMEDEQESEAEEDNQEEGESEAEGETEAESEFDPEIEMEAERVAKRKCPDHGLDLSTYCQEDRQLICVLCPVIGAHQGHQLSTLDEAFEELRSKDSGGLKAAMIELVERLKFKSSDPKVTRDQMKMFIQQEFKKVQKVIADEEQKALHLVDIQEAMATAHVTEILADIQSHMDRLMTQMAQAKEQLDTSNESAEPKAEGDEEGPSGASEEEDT
# Sequence of UniProt Q969Z0 (Q969Z0 whole entry, looked up): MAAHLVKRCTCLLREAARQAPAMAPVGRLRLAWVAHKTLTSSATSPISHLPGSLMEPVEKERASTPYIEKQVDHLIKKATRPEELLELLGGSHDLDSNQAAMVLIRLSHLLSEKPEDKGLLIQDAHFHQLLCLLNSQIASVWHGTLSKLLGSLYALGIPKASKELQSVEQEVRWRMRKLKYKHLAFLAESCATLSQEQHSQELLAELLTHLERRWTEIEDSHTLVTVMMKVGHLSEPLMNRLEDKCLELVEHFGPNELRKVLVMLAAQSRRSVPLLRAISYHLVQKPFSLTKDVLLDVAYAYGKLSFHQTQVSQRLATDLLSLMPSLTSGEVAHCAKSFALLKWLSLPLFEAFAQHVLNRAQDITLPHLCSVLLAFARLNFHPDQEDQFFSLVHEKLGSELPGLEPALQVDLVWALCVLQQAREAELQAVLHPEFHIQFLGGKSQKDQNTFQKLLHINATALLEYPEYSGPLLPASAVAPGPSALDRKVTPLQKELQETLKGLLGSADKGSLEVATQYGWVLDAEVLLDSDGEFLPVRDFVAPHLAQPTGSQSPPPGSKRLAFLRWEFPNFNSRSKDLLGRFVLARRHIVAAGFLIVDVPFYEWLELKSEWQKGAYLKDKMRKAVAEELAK
# Sequence of UniProt Q15386 (Q15386 whole entry, looked up): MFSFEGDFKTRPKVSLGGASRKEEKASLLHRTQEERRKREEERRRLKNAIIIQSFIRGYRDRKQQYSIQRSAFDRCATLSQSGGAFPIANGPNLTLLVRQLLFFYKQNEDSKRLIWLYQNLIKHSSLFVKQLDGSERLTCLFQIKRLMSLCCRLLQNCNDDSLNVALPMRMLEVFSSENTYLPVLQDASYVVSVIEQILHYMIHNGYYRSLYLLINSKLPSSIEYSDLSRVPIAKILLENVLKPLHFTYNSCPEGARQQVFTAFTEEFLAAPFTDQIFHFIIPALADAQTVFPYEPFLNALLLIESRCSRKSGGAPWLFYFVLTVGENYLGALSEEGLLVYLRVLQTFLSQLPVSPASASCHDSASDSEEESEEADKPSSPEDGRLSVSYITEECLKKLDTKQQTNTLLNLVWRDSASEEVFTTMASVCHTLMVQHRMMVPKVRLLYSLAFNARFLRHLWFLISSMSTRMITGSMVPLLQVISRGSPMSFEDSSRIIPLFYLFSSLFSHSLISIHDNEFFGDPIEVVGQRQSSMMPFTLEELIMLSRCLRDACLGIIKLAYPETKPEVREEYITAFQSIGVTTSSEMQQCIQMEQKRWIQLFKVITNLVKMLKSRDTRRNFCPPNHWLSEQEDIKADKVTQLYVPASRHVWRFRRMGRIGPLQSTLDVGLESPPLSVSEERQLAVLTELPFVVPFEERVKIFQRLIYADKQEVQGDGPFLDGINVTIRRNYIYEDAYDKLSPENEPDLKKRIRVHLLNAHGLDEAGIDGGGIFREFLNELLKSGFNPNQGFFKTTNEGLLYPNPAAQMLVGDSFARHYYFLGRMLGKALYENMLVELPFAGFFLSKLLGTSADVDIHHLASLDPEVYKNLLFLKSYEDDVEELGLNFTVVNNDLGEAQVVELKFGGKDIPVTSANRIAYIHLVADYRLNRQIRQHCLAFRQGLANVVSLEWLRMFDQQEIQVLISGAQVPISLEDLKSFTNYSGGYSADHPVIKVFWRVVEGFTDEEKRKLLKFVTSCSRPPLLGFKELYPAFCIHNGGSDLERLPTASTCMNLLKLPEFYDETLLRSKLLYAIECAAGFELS
# Sequence of UniProt P67936 (P67936 whole entry, looked up): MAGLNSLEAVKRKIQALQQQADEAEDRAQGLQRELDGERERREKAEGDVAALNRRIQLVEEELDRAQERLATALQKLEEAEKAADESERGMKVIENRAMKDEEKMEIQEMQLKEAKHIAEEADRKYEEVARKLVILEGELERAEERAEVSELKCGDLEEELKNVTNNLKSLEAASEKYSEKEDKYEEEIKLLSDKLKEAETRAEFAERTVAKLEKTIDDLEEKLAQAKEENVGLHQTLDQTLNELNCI
# Sequence of UniProt P51668 (P51668 whole entry, looked up): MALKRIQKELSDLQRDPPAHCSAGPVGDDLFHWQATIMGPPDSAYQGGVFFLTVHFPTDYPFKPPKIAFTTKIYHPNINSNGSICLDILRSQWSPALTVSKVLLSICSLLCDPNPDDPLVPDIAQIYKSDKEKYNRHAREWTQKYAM
# Sequence of UniProt P04183 (P04183 whole entry, looked up): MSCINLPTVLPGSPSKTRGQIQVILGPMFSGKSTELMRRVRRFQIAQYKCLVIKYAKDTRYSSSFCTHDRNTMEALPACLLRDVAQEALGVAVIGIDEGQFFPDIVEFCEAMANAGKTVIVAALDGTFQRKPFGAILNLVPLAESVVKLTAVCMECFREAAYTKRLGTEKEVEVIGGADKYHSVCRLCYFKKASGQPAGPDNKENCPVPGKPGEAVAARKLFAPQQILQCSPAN
Target,log2 fold change (lapatinib),log2 fold change (pictilisib),log2 fold change (crizotinib),log2 fold change [1],log2 fold change (duvelisib),log2 fold change (gandotinib),log2 fold change (tozasertib),log2 fold change (doramapimod),log2 fold change (bafetinib),log2 fold change [2],log2 fold change (nilotinib),log2 fold change [3],log2 fold change (dasatinib),log2 fold change [4],log2 fold change [5],log2 fold change (quisinostat),log2 fold change (tipifarnib),log2 fold change [6],log2 fold change [7],log2 fold change [8]
TUBB2A (UniProt Q13885),0.009,0.011,-0.049,-0.016,-0.012,0.028,-0.011,0.004,0.026,-0.005,-0.005,-0.002,-0.049,-0.02,-0.001,-0.035,0.009,0.043,0.003,0.007
TPM4 isoform 2 (UniProt P67936),0.007,0,0.091,0.329 (active),0.011,-0.138,-0.027,0.002,0.075,-0.164,0.052,-0.048,0.059,0.076,-0.011,0.122,0.024,-0.039,0.029,0.02
TROAP (UniProt Q12815),0.001,-0.088,0.038,-0.065,-0.095,0.072,-0.009,-0.008,-0.1,0.004,-0.041,0.023,-0.071,0.037,0.043,-0.096,-0.005,0.007,0.031,-0.018
TRIP13 (UniProt Q15645),-0.015,0.014,-0.028,0.039,-0.01,-0.187,0.005,0.026,-0.029,-0.045,-0.002,-0.031,0.003,0.049,0.046,-0.065,0.007,0.026,0.002,-0.031
TFCP2 (UniProt Q12800),0.043,0.083,-0.093,0,-0.016,0.098,0.021,0.168,-0.075,0.004,0.042,0.023,-0.015,0.023,0.02,-0.072,-0.022,0.066,0.066,-0.059
TYW3 (UniProt Q6IPR3),-0.014,0.008,-0.022,-0.144,0.018,0.1,0,0.054,0.051,0.176,-0.033,0.017,-0.006,0.035,0.027,-0.126,-0.018,-0.014,0.046,0.017
TBRG4 (UniProt Q969Z0),-0.021,-0.039,-0.031,0.08,0.006,-0.269 (active),0.038,-0.012,-0.029,-0.021,-0.016,-0.03,-0.035,0.007,0.059,0.004,-0.006,0.038,0.022,0.019
TOR3A (UniProt Q9H497),-0.43 (active),-0.077,0.023,-0.078,0.012,0.012,-0.047,-0.024,0.046,0.048,0.042,-0.037,0.022,-0.043,0.012,0.019,-0.061,0.054,0.041,-0.064
TRAF2 isoform 2 (UniProt Q12933),-0.032,0.004,-0.032,-0.047,0.006,-0.045,0.007,0.005,-0.011,0.053,-0.02,0.008,-0.024,0.042,0.01,-0.024,0.005,-0.016,0.001,-0.016
UBE2D1 (UniProt P51668),0.052,0.043,0.01,-0.012,0.031,-0.047,0.081,0.038,-0.058,-0.033,0.259 (active),-0.093,-0.1,-0.064,0.033,0.108,-0.065,-0.06,-0.066,0.029
THADA (UniProt Q6YHU6),-0.042,-0.06,-0.073,-0.041,-0.02,-0.064,-0.003,-0.002,-0.041,0.086,0.009,0.012,-0.048,0.008,0.027,-0.115,-0.011,0.053,0.007,0.002
TRIM44 (UniProt Q96DX7),-0.242 (active),-0.11,-0.018,0.04,0.007,0.01,-0.04,0.013,0.031,-0.075,-0.016,0.001,0.073,-0.036,-0.008,0.035,0.006,0.023,-0.011,0.044
TDRD3 isoform 3 (UniProt Q9H7E2),0.005,-0.038,0.024,0.127,-0.02,-0.068,0.034,-0.151,0.093,0.01,0.261,-0.04,0.033,0.17,0.01,-0.023,-0.152,0.042,0.014,0.064
TP53RK (UniProt Q96S44),-0.011,0.026,0.042,0.042,-0.029,-0.041,-0.01,-0.029,-0.032,0.035,0.011,0,0.052,0.047,0.057,0.002,0.048,0.021,0.041,-0.013
TK1 (UniProt P04183),-0.006,0.022,0.022,-0.133,0.023,0.062,0,0,0.009,0.021,-0.009,0.002,0.004,0.003,-0.009,-0.03,0.015,-0.005,-0.043,-0.003
UBP1 (UniProt Q9NZI7),0.049,-0.004,-0.202,0.206,-0.025,-0.01,-0.043,0.15,-0.029,-0.124,-0.019,-0.039,0.008,0.05,0.002,-0.125,-0.084,0.01,0.008,-0.058
UBE3C (UniProt Q15386),-0.004,-0.029,-0.055,-0.039,0.007,-0.075,0,0.038,-0.036,0.021,-0.006,0.025,-0.047,-0.017,0.049,0.013,0.01,0.061,0.027,-0.053
TTC27 (UniProt Q6P3X3),-0.01,0.005,-0.041,-0.033,0.04,-0.129,0.004,0.048,-0.066,0.04,-0.018,0.027,-0.009,-0.031,0.01,-0.047,-0.03,0.057,-0.028,-0.023
TJP1 isoform 2 (UniProt Q07157),-0.015,-0.028,0.016,-0.065,-0.014,0.075,-0.002,0.014,-0.062,0.111,-0.003,0.004,0.036,0.006,-0.013,-0.011,-0.005,-0.019,0.022,-0.041
TTC4 (UniProt O95801),0.006,0.025,-0.073,-0.059,-0.001,0.035,0.009,0.014,-0.001,0.026,-0.04,-0.034,0.025,-0.018,0.012,-0.07,-0.01,0.025,0.023,-0.018
TRIM33 (UniProt H0Y612),-0.078,0.044,0.004,-0.093,0.012,0.019,0.07,0.001,-0.077,0.039,-0.021,0.153,0.043,0.138,-0.033,-0.238,-0.052,0.069,-0.036,-0.106
TBC1D23 (UniProt Q9NUY8),-0.007,-0.016,-0.031,-0.033,-0.012,0.03,0.034,0.017,-0.027,0.048,0.013,-0.018,-0.001,-0.005,-0.021,-0.028,0.018,0.01,-0.032,-0.004
TPP2 (UniProt Q5VZU9),-0.023,0.069,-0.057,-0.309 (active),0.02,0.104,-0.087,-0.029,-0.044,0.137,0.066,0.035,-0.194,-0.015,0.036,0.084,-0.001,0.107,-0.006,-0.039
TTC5 (UniProt Q8N0Z6),0.039,-0.021,-0.053,-0.064,0.032,-0.048,0.076,0.007,-0.052,0.04,0.012,-0.064,0,-0.016,0.047,-0.084,0.01,0,-0.007,0.001
